Reference: the supplement of paper PMC13380429

Key:
[1] = system: Vero E6 infected with SARS-CoV-2; assay: morphology score (similarity to uninfected cells); higher = more like uninfected cells; details: 24 h
[2] = system: Vero E6 infected with SARS-CoV-2; assay: SARS-CoV-2 infection rate relative to infected DMSO; higher = more infection, active = 60 or less; details: 24 h

Row | Structure (SMILES) | morphology score [1] | SARS-CoV-2 infection rate [2]
1 | CN1C2CCC1CC(OC(=O)C(O)c1ccccc1)C2 (stereo not given) [Homatropine Bromide] (10 µM) | 0.0164 | 108% (inactive)
2 | C=C[C@@]1(C)CC(=O)[C@]2(O)[C@@]3(C)[C@@H](O)CCC(C)(C)[C@@H]3[C@H](OC(=O)CCN(C)C)[C@H](OC(C)=O)[C@@]2(C)O1 [colforsin-daproate] (0.833333 µM) | 0.5 | 88.5% (inactive)
3 | CC(C)N(CCCNC(=O)Nc1ccc(C(C)(C)C)cc1)C[C@H]1O[C@@H](n2cc(Br)c3c(N)ncnc32)[C@H](O)[C@@H]1O (10 µM) | -0.0211 | 120% (inactive)
4 | Clc1ccc(C2(c3ccc(-c4cn[nH]c4)cc3)CCNCC2)cc1 (0.833333 µM) | 0.29 | 112% (inactive)
5 | CCCNC(=O)N1N=C(c2ccc(N)cc2)c2cc3c(cc2C1C)OCO3 (stereo not given) (10 µM) | 0.256 | 96.5% (inactive)
6 | O=C(O)[C@H](O)c1ccccc1 [mandelic-acid] (10 µM) | -0.0448 | 114% (inactive)
7 | CC(C)[C@H]1c2ccc(F)cc2CC[C@@]1(CCN(C)CCCc1nc2ccccc2[nH]1)OC(=O)C1CC1 (0.833333 µM) | 0.0422 | 98% (inactive)
8 | Cc1nn(C)c2c1C(c1ccc(C(F)(F)F)cc1)C(C#N)=C(N)O2 (stereo not given) (10 µM) | 0.0472 | 98% (inactive)
9 | CC[N+](C)(CC)CC(=O)Nc1c(C)cccc1C [N-methyllidocaine-iodide] (10 µM) | 0.0478 | 100% (inactive)
10 | O=C(Nc1cccc(Nc2ncc(Br)c(NCCc3cnc[nH]3)n2)c1)N1CCCC1 (10 µM) | -0.00186 | 110% (inactive)
